In assay [1] the target is Estrogen receptor beta (Homo sapiens) (UniProt Q92731). Kind of assay: OT_ER_ERbERb_1440: Odyssey Thera (OT) 24-hour HEK293T Protein-Complementation Assay for Estrogen Receptor-beta/-beta Homodimer (AID 2283380).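 Note: scored as signal increase over DMSO baseline for both agonists and antagonists.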 An outline of the steps: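 HEK293T cells stably expressing ER beta LBD (aa 310-547) homodimer fragment-complementation reporter, dosed 24 h. Cells formaldehyde-fixed, Draq5-stained; gain in nuclear (agonist) or nuclear plus cytoplasmic (antagonist) fluorescence versus DMSO read by laser scanning cytometry.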

Assay [2] concerns the target Bile acid receptor (Homo sapiens) (UniProt Q96RI1). Description: OT_FXR_FXRSRC1_0480: Odyssey Thera (OT) 8-hour HEK293T Protein-Complementation Assay for Farnesoid X receptor/SRC-1 Co-activator (AID 2283383). An outline of the steps:
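Human kidney HEK293T cells carried FXR/SRC-1 fragment-complementation constructs. Compounds were added and incubated 8 h. Reporter reassembly upon receptor–co-activator interaction was then quantified by fluorescence, with curves fitted in the positive direction relative to DMSO.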

The target is the same in assay [3]. Kind of assay: OT_FXR_FXRSRC1_1440: Odyssey Thera (OT) 24-hour HEK293T Protein-Complementation Assay for Farnesoid X receptor/SRC-1 Co-activator (AID 2283384). An outline of the steps: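 Compounds are applied to human kidney HEK293T cells expressing bait and prey fused to reporter protein fragments; after 24 h, reconstituted reporter fluorescence is measured. Activity is fitted as signal gain over DMSO.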

Assay [4] concerns the target Retinoic acid receptor RXR-alpha (Homo sapiens) (UniProt P19793). Kind of assay: OT_NURR1_NURR1RXRa_0480: Odyssey Thera (OT) 8-hour HEK293T Protein Complementation Assay for Nurr1/retinoid X receptor (RXR) (AID 2283385). An outline of the steps:
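8 h compound exposure, HEK293T; Nurr1/RXRα fragment complementation; fluorescence intensity; positive fitting direction vs DMSO baseline.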

The target is the same in assay [5]. Kind of assay: OT_NURR1_NURR1RXRa_1440: Odyssey Thera (OT) 24-hour HEK293T Protein Complementation Assay for Nurr1/retinoid X receptor (RXR) (AID 2283386). An outline of the steps: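 Interaction of Nurr1 with RXRα brings fused reporter fragments together in human HEK293T cells, restoring a functional reporter. Fluorescence intensity is measured 24 h after chemical treatment, and values are analysed in the positive direction against DMSO.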

Assay [6] addresses Peroxisome proliferator-activated receptor gamma (Homo sapiens) (UniProt P37231). Kind of assay: OT_PPARg_PPARgSRC1_0480: Odyssey Thera (OT) 8-hour Protein-Complementation Assay for Peroxisome Proliferator-activated Receptor Gamma / SRC-1 Co-activator (AID 2283387).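 Note: nuclear to cytoplasmic split Venus YFP fluorescence ratio reporting PPARg SRC-1 interaction.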 In outline: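 HEK293T transiently transfected with PPARg and SRC-1 fused to Venus YFP fragments, compounds 8 h at 37C. Fixed, Draq5-stained cells imaged; nuclear/cytoplasmic 488 nm fluorescence ratio over at least 350 cells per image; gain fitted versus DMSO.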

For assay [7], the target named is Agonist Androgen Response Element (ARE), AR (gene 367) (UniProt P10275). Description: OT_AR_ARELUC_AG_1440: Odyssey Thera (OT) 24-hour CHO-K1 Luciferase Assay for Agonist Androgen Response Element (ARE) (AID 2283379). In outline: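 CHO-K1 cells carrying an ARE-driven luciferase reporter were exposed to compounds for 24 h. Luminescence was then read after adding a D-luciferin/ATP mix, and activity was scored as a gain in signal over DMSO vehicle.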

In assay [8] the target is human Norepinephrine Transporter (NET), SLC6A2 (gene 6530) (UniProt P23975). Kind of assay: NVS_TR_hNET: NovaScreen (NVS) Transporter Assay for human Norepinephrine Transporter (NET) (AID 2283377).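 Note: displacement of radioligand from human NET seen as loss of scintillation signal.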 An outline of the steps:
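Cell-free radioligand binding using CHO-derived membrane protein expressing human NET, read by filter scintillation counting 1 h after dosing; loss of signal vs DMSO. Initial duplicate screen at 25 uM, actives retested in concentration series.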

Assay [9] addresses Estrogen receptor (Homo sapiens) (UniProt P03372). Kind of assay: OT_ERa_GFPERaERE_0480: Odyssey Thera (OT) 8-hour HeLa Transcription Induction Assay for Estrogen Receptor (AID 2283381; active = hit-call score of the fitted dose curve at least 0.9, where 1 is the maximum; inactive = score below 0.9). In outline:
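Fluorescent reporter signal, imaged by microscopy and scored with image-analysis algorithms, was taken 8 h after chemical dosing of HeLa cells; activity was fitted upward relative to DMSO.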

The target is the same in assay [10]. Description: OT_ERa_GFPERaERE_0120: Odyssey Thera (OT) 2-hour HeLa Transcription Induction Assay for Estrogen Receptor (AID 2283382). An outline of the steps: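 HeLa, 384-well, 2 h chemical exposure; GFP reporter induction (ERE), fluorescence microscopy; high content image analysis; positive fitting direction vs DMSO.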

Results filed as inconclusive are left out. Active and inactive are the calls of the source. Rule for the calls, unless noted: active = hit-call score of the fitted dose curve at least 0.9, where 1 is the maximum; inconclusive = response in the unintended direction; inactive = score below 0.9.

Bile acid receptor (Homo sapiens), sequence (Q96RI1 whole entry, looked up, the tested form may be a part): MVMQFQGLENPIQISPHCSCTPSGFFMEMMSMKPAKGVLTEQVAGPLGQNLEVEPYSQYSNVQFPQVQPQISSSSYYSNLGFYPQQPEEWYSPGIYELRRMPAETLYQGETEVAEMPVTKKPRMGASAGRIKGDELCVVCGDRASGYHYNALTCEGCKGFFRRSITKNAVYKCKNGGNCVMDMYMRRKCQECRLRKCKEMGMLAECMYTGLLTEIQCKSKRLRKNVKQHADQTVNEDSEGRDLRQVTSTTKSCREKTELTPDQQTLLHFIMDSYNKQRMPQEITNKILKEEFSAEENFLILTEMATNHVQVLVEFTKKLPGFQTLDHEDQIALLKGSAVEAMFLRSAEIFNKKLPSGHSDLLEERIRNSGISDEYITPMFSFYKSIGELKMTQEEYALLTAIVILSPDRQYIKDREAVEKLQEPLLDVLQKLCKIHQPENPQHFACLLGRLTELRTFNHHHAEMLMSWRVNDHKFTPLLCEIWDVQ
Retinoic acid receptor RXR-alpha (Homo sapiens), sequence (P19793 whole entry, looked up, the tested form may be a part): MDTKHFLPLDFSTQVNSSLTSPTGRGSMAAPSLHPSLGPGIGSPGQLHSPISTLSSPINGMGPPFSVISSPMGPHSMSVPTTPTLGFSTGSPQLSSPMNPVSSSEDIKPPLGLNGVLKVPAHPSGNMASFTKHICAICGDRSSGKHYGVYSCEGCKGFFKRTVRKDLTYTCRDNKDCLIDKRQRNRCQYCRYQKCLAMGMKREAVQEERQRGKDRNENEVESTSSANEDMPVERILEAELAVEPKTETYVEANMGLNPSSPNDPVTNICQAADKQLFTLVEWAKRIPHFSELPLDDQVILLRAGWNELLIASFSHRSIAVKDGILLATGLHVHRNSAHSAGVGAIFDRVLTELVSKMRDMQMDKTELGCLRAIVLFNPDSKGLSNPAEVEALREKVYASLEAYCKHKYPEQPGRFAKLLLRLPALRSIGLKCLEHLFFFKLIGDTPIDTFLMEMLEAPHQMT
Estrogen receptor (Homo sapiens), sequence (P03372 whole entry, looked up): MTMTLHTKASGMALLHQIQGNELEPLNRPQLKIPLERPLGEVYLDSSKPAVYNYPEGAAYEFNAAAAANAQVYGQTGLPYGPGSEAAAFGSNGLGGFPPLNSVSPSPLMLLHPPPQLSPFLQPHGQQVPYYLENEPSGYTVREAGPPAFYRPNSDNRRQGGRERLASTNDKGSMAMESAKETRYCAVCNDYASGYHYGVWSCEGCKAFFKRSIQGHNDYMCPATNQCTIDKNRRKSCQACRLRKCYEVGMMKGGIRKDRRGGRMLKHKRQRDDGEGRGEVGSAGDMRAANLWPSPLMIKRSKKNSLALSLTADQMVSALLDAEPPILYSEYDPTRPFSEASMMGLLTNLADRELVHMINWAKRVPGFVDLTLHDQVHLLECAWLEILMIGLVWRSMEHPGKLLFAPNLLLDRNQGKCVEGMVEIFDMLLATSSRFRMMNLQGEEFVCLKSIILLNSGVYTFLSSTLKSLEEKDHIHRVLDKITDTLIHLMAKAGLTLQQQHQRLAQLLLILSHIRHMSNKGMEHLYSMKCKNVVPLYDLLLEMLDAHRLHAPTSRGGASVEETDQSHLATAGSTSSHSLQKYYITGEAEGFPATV
Agonist Androgen Response Element (ARE), AR (gene 367), sequence (P10275 whole entry, looked up): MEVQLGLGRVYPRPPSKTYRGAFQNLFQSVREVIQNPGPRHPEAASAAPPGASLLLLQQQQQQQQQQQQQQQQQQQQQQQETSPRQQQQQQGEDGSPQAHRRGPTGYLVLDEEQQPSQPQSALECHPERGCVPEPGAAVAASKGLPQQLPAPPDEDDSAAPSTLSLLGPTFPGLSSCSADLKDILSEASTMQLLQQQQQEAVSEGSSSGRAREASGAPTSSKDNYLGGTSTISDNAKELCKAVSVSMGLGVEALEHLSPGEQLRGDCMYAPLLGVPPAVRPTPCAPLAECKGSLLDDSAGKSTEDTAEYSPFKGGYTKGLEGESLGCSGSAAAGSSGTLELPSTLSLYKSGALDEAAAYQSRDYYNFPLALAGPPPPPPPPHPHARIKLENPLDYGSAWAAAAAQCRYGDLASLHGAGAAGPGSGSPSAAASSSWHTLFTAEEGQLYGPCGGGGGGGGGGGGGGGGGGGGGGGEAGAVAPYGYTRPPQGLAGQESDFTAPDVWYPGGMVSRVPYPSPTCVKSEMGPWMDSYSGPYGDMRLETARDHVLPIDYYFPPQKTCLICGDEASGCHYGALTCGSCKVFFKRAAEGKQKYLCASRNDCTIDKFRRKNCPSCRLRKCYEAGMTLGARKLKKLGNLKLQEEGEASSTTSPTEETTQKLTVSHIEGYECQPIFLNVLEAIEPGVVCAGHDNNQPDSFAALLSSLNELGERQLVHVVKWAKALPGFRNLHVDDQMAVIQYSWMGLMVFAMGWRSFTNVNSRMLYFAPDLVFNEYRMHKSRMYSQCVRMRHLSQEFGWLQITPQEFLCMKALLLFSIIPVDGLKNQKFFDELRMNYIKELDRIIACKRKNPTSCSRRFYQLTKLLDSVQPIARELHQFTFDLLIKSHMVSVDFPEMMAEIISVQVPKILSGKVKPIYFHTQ
Peroxisome proliferator-activated receptor gamma (Homo sapiens), sequence (P37231 whole entry, looked up, the tested form may be a part): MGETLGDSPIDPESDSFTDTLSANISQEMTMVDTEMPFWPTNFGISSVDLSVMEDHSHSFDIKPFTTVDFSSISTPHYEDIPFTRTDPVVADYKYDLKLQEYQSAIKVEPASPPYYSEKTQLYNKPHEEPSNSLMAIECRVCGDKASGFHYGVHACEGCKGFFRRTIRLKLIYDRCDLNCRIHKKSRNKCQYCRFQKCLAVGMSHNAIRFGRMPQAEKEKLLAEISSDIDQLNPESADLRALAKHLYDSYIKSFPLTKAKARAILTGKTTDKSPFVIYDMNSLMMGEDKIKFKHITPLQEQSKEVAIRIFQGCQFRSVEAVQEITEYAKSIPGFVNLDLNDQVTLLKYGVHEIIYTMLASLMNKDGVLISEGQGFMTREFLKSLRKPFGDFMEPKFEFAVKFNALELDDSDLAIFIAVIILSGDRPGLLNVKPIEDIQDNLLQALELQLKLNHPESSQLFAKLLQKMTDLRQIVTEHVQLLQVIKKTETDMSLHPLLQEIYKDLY
Estrogen receptor beta (Homo sapiens), sequence (Q92731 whole entry, looked up, the tested form may be a part): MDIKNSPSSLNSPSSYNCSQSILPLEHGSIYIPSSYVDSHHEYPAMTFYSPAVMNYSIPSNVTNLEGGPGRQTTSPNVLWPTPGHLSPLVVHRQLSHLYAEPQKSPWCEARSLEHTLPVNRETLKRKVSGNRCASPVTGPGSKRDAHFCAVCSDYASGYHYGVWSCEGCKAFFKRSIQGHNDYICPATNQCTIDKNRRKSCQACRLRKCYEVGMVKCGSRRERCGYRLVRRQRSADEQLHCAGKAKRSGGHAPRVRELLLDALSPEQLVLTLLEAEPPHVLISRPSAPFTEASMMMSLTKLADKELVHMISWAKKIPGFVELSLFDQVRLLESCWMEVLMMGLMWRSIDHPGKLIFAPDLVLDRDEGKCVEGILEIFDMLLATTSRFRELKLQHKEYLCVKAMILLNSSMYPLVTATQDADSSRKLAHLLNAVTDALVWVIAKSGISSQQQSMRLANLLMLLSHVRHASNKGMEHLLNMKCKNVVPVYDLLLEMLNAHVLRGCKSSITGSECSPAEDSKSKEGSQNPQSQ
human Norepinephrine Transporter (NET), SLC6A2 (gene 6530), sequence (P23975 whole entry, looked up): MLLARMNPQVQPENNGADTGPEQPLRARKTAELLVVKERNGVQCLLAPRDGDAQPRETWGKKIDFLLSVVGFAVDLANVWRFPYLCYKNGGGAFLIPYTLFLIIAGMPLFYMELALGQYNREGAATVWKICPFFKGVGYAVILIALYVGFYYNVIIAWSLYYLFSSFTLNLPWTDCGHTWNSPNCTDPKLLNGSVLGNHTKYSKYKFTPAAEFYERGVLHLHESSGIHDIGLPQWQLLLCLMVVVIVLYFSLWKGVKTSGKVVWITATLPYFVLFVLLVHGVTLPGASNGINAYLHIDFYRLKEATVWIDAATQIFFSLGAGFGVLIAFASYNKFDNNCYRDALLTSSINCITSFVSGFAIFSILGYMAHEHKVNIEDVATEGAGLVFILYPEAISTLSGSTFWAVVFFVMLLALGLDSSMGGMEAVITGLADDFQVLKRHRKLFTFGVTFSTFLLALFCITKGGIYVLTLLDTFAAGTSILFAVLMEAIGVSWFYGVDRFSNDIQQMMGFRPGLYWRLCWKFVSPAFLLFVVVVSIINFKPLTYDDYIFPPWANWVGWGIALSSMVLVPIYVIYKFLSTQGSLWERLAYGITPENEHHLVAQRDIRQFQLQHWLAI

`CC1(C(=O)Nc2ccc(O)c(Cl)c2Cl)CCCCC1`: in [1], the AC50 (in general, the midpoint of the concentration-response curve, whichever way the signal moves) was 20.6 µM (active). Also, the result in [2], in assay [3], in [4], in [5] and in assay [6] was inactive.
As to `O=c1ccc(=O)[nH][nH]1`, the compound was called inactive in assay [7], in assay [2], in assay [4], in assay [5] and in [6].
On to `CCC(=O)Nc1ccc(Cl)c(Cl)c1`, for which the AC50 in assay [8] was 4.14 µM (active). Moreover, the compound was called inactive in [7], in assay [5] and in [6].
As to `Nc1c(Cl)cc([N+](=O)[O-])cc1Cl`, the compound was classed as inactive in assay [7], in assay [1], in [9], in [10], in assay [2] and in assay [4]. The result in assay [5] and in [6] was inactive.
For the compound `CCOC(=O)CC(SP(=O)(OC)OC)C(=O)OCC` (stereo not drawn), the outcome in assay [1], in assay [2], in assay [3], in assay [4], in [5] and in assay [6] was inactive.
As to `COc1ccc(C(=CC(=O)N2CCOCC2)c2ccc(Cl)cc2)cc1OC`, the compound was classed as inactive in assay [1], in [4], in assay [5] and in assay [6]. The AC50 in assay [2] was 31.5 µM (active); in [3], 76.3 µM (active).
Take `CSc1nnc(C(C)(C)C)c(=O)n1N`: the outcome in assay [1], in [2], in assay [3], in [4] and in [5] was inactive.
`COP(=O)(OC)OC(Br)C(Cl)(Cl)Br` (stereo not drawn): the outcome in [1], in assay [9], in assay [10], in assay [2], in [3] and in assay [5] was inactive. Moreover, the compound was classed as inactive in assay [6].
Consider `CCCSP(=O)(OCC)SCCC`, for which the result in assay [7], in assay [1], in assay [2], in [3], in [4] and in assay [5] was inactive. Besides, the call in assay [6] was inactive.
`Cc1ccn2nc(S(=O)(=O)Nc3c(F)cccc3F)nc2n1`: the result in assay [1], in [2], in [3], in assay [4], in [5] and in assay [6] was inactive.
As for `COP(=O)(OC)C(O)C(Cl)(Cl)Cl` (stereo not drawn), the outcome in [2], in assay [4], in assay [5] and in [6] was inactive. Further, the AC50 in assay [3] was 25.1 µM (active).
With `CCOP(=S)(OCC)Oc1ccc2c(C)c(Cl)c(=O)oc2c1`, the compound was called inactive in assay [1], in assay [5] and in [6].

These data come from PubChem BioAssay (EPA / NIEHS).
